In PubChem BioAssay AID1159580 (chemical genetic matrix, 2015):
“And” between values parts separate entries of the source, which are not always exact repeats. Identical values can stand only once. The whole screen tested about 5,500 compounds, of which about 2,000 (36%) were called active. Another 18% or so got no clear call; they are omitted. No stated cut-off is given here; in the data, active means normalized growth mostly below about 0.91 (no sharp cut-off); inconclusive means no clear call, values can overlap the other calls; inactive means mostly above about 0.92. This is one part of the list.

Assay: chemical genetic growth profiling, strain panel (AID 1159580);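 further: tested at 20 µM; growth read once vehicle control cultures reached saturation at 30 °C; 1 = growth at the plate median or of vehicle wells; lower values mean less growth of the strain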
Details: S. cerevisiae deletion strains, growth OD

Measured: normalized growth

COP(N)(=O)SC (configuration not stated)
inactive: locus YAL013W, strain DEP1, active compounds read low 1 | locus YAL021C, strain ccr4, active compounds read low 0.981 | locus YAL026C, strain drs2, active compounds read low 1.01 | locus YAL030W, strain snc1, active compounds read low 1 | locus YBL061C, strain skt5, active compounds read low 1.01 | locus YBR009C, strain hhf1, active compounds read low 1.02 | locus YBR021W, strain FUR4, active compounds read low 1.01 | locus YBR023C, strain chs3, active compounds read low 1.01 | locus YBR171W, strain sec66, active compounds read low 1 | locus YBR229C, strain ROT2, active compounds read low 0.978 | locus YBR231C, strain swc5, active compounds read low 1.01 | locus YBR279W, strain paf1, active compounds read low 1.01 | locus YCL011C, strain gbp2, active compounds read low 1 | locus YCL016C, strain dcc1, active compounds read low 1 | locus YCL029C, strain bik1, active compounds read low 1.01 | locus YCL061C, strain MRC1, active compounds read low 0.997 | locus YCL069W, strain vba3, active compounds read low 1 | locus YCR088W, strain abp1, active compounds read low 1 | locus YDL005C, strain med2, active compounds read low 1 | locus YDL035C, strain GPR1, active compounds read low 1.01 | locus YDL040C, strain nat1, active compounds read low 1.01 | locus YDL074C, strain BRE1, active compounds read low 0.993 | locus YDL101C, strain DUN1, active compounds read low 0.978 | locus YDL134C, strain PPH21, active compounds read low 1.01 | locus YDL185W, strain tfp1, active compounds read low 1.01 | locus YDL192W, strain arf1, active compounds read low 1.01 | locus YDR001C, strain nth1, active compounds read low 0.994 | locus YDR069C, strain doa4, active compounds read low 1.01 | locus YDR101C, strain arx1, active compounds read low 1 | locus YDR137W, strain rgp1, active compounds read low 1.01 | locus YDR150W, strain NUM1, active compounds read low 0.987 | locus YDR159W, strain sac3, active compounds read low 1.02 | locus YDR162C, strain NBP2, active compounds read low 0.993 | locus YDR195W, strain ref2 0.999 | locus YDR297W, strain sur2, active compounds read low 1 | locus YDR318W, strain mcm21, active compounds read low 1.01 | locus YDR334W, strain swr1, active compounds read low 1 | locus YDR335W, strain msn5, active compounds read low 0.998 | locus YDR388W, active compounds read low 1.01 | locus YDR392W, strain spt3, active compounds read low 1.01 | locus YDR502C, strain sam2, active compounds read low 1.01 | locus YEL003W, strain gim4, active compounds read low 1 | locus YEL037C, strain rad23, active compounds read low 0.998 | locus YEL061C, strain CIN8 (second series), active compounds read low 1.01 | locus YEL061C, strain CIN8, active compounds read low 1 | locus YER015W, strain faa2, active compounds read low 1.01 | locus YER016W, strain bim1, active compounds read low 1.01 | locus YER110C, active compounds read low 1.01 | locus YER111C, strain swi4, active compounds read low 1.01 | locus YER155C, strain BEM2 (second series), active compounds read low 1.02 | locus YER155C, strain BEM2, active compounds read low 0.98 | locus YER167W, strain BCK2, active compounds read low 1 | locus YFR010W, strain ubp6, active compounds read low 0.994 | locus YGL078C, strain dbp3, active compounds read low 1.01 | locus YGL086W, strain mad1, active compounds read low 1.01 | locus YGL167C, strain pmr1, active compounds read low 1.01 | locus YGL173C, strain kem1, active compounds read low 1.02 | locus YGL227W, strain vid30, active compounds read low 1.01 | locus YGL240W, strain doc1, active compounds read low 1.02 | locus YGL248W, strain PDE1, active compounds read low 1.01 | locus YGL253W, strain hxk2, active compounds read low 0.997 | locus YGR078C, strain PAC10, active compounds read low 0.997 | locus YGR135W, strain pre9, active compounds read low 0.999 | locus YGR229C, strain SMI1, active compounds read low 1 | locus YGR252W, strain gcn5, active compounds read low 1.02 | locus YHR013C, strain ard1, active compounds read low 0.994 | locus YHR027C, strain rpn1, active compounds read low 1 | locus YHR030C, strain SLT2, active compounds read low 0.986 and 1.05 | locus YHR079C, strain IRE1 (second series), active compounds read low 1.02 | locus YHR079C, strain IRE1, active compounds read low 1.07 | locus YHR094C, strain hxt1, active compounds read low 1.01 | locus YHR129C, strain ARP1, active compounds read low 0.998 | locus YHR142W, strain chs7, active compounds read low 0.982 | locus YHR200W, strain rpn10, active compounds read low 1.01 | locus YIL066C, strain RNR3, active compounds read low 1.03 | locus YIL073C, strain SPO22, active compounds read low 1.06 | locus YIL125W, strain kgd1, active compounds read low 1 | locus YIR030C, strain dcg1, active compounds read low 1.01 | locus YJL092W, strain hpr5, active compounds read low 0.998 | locus YJL095W, strain BCK1 (second series), active compounds read low 1.01 | locus YJL095W, strain BCK1, active compounds read low 0.99 and 1.03 | locus YJL115W, strain asf1, active compounds read low 1 | locus YJL129C, strain trk1, active compounds read low 0.993 | locus YJL134W, strain LCB3, active compounds read low 1 | locus YJL154C, strain vps35, active compounds read low 0.998 | locus YJL164C, strain tpk1, active compounds read low 1 | locus YJL166W, strain qcr8, active compounds read low 1.01 | locus YJL168C, strain set2, active compounds read low 1.01 | locus YJL187C, strain SWE1 (second series), active compounds read low 1.01 | locus YJL187C, strain SWE1, active compounds read low 1.01 | locus YJR043C, strain POL32, active compounds read low 1.02 | locus YJR066W, strain TOR1, active compounds read low 0.985
